From PubChem BioAssay
Compounds with a hit are over-represented: about 2.8% of the library has one in this group of screens.
MITF TRPM1 inh – inhibitors of MITF-driven TRPM1 promoter in melanoma cells | SK-MEL-5 TRPM1 promoter luciferase, 24 h | inhibition, % at 12.5 µM | 0.83% of 330,000 active | AID 488899;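 active means mean inhibition across replicates of 60% or more, whatever share of single replicates reaches that level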
KKLEB tox – CF airway cell cytotoxicity counter-screen. KKLEB CF airway cells viability, ATPlite luminescence, overnight; hits give low values; cells stimulated with P. aeruginosa culture filtrate. activity change (cytotoxicity), % at 5 µM. 0.36% of 360,000 active;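 active means corrected activity change at or below -50% at 5 µM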
Beta2AR agonist – agonists of human beta-2 adrenergic receptor inducing internalization. Am2.2-beta2AR cells, FAP receptor internalization, flow cytometry. response, % (test concentration not listed). 0.43% of 340,000 active. P07550;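 active means response above a set limit, near 3 SD of response in nonfluorescent compounds, cut at about 42% in these data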
Target sequence (P07550 whole entry, looked up): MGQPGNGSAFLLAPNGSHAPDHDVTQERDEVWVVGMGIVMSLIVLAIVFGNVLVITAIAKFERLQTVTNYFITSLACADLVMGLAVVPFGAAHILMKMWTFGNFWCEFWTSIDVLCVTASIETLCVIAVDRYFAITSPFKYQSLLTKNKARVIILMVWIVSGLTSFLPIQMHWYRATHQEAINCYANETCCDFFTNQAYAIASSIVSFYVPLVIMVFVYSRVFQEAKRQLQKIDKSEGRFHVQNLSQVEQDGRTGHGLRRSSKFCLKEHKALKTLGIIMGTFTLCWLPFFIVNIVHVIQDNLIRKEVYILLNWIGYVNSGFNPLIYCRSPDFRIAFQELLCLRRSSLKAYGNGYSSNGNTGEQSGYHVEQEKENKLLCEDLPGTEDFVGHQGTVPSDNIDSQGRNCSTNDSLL
Peg3 prom inh – inhibitors of Peg3 promoter; HeLa PEG-Prom luciferase reporter, luminescence, overnight; inhibition, % at 20 µM; 1.7% of 360,000 active; AID 588405;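 active means inhibition of at least 50% at 20 µM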
CF NFkB inh – inhibitors of cystic fibrosis induced NF-kB; KKLEB NF-kB-GFP reporter, PAF-induced, GFP fluorescence overnight; inhibition, % at 5 µM; 0.86% of 360,000 active;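 active means at least 50% inhibition at 5 µM, scaled per plate between neutral and stimulator controls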;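 further: PAF is a Pseudomonas aeruginosa culture filtrate used as stimulus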
HIF-2a inh – blocks HIF-2a reporter activity; inhibition, % at 18.8 µM; 786-0 RCC cells HIF-2a reporter, luciferase luminescence, overnight; 0.72% of 360,000 active;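 active means inhibition of the luminescence signal of 40% or more relative to plate controls, in a single-dose primary screen at 18.75 µM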
Large screens that a line does not name were inactive.

O=C(NCC1CCCO1)c1cc2c([nH]c3ccccc32)c(-c2cccc(Cl)c2)n1 (stereo unspecified)	Peg3 prom inh 53 (no result: MITF TRPM1 inh)
Cn1c2ccccc2c(=O)c2cc(C#CC3(O)CCCCC3)ccc21	KKLEB tox -72
CSCCC(NC(=O)CCC(=O)OCC(=O)[C@@]1(O)CCC2[C@@H]3CCC4=CC(=O)C=C[C@]4(C)C3[C@@H](O)C[C@@]21C)C(=O)O (stereo partly specified)	CF NFkB inh 72.2
O=C(C1CCCN(c2ncnc3c2nc2n3CCCCC2)C1)N1CCN(c2ccc(Cl)cc2)CC1 (stereo unspecified)	Peg3 prom inh 56
N#CCCN(Cc1cccnc1)CN1C(=O)c2ccccc2C1=O	none (no result: MITF TRPM1 inh, Beta2AR agonist)
COc1ccccc1-c1cnc(C(O)c2ccc(C)cc2)[nH]1 (stereo unspecified)	none (no result: MITF TRPM1 inh, Beta2AR agonist)
O=C1c2cc(F)ccc2-n2c1nc1ccccc1c2=O	MITF TRPM1 inh 98.3, CF NFkB inh 82.6
Cc1cccc(NC(=O)c2ccc(N3CCOCC3)c([N+](=O)[O-])c2)n1	none
Cc1cccc(NC(=O)CCS(=O)(=O)c2ccc3nc(C)sc3c2)c1	none (no result: MITF TRPM1 inh, Beta2AR agonist)
COc1cc(OC)c(OC)cc1/C=C1\CC(C)C/C(=C\c2cc(OC)c(OC)cc2OC)C1=O (stereo unspecified)	Peg3 prom inh 57.9
O=C(N/N=C/c1coc2ccccc2c1=O)c1cn(-c2ccccc2)nc1-c1ccccc1	Beta2AR agonist 57
COc1ccc(CNC(=O)Nc2ccc3c(c2)c(=O)n(C)n3Cc2cc(C)cc(C)c2)cc1	none (no result: MITF TRPM1 inh, Beta2AR agonist)
Cc1ccc(C2=NOC(=O)/C2=C\C=C\c2ccccc2)cc1	MITF TRPM1 inh 95.6, KKLEB tox -61.1, Peg3 prom inh 106.0, CF NFkB inh 91.6
Cc1ccc(S(=O)(=O)NC(C)C(=O)OCC(=O)Nc2sccc2C(N)=O)cc1 (stereo unspecified)	none (no result: MITF TRPM1 inh, Beta2AR agonist)
CCCC(=O)OCCNc1cc(SCCC(=O)OC)c2nonc2c1[N+](=O)[O-]	none
COc1ccc(NC(=O)C2Cc3c(-c4ccc(Cl)cc4)ccnc3O2)cn1 (stereo unspecified)	none (no result: MITF TRPM1 inh, Beta2AR agonist)
COc1ccc(CSC(=S)NNc2ccccc2)cc1	none (no result: MITF TRPM1 inh, Beta2AR agonist)
O=C(NCc1ccc(Cl)cc1)c1ccc(CNc2c(N3CCCC3)c(=O)c2=O)cc1	HIF-2a inh 51
COc1ccc(CC(N)c2csc(NC(=O)NCCc3ccccc3)n2)cc1 (stereo unspecified)	Peg3 prom inh 58 (no result: MITF TRPM1 inh, Beta2AR agonist)
CCOC(=O)c1c(NC(C)=O)sc2c(OCCN(CC)CC)c(Br)ccc12	none
S=C(NCc1ccccn1)NN=Cc1ccccn1	MITF TRPM1 inh 70
CCCCN1/C(=C/c2ccc3ccccc3[n+]2CC)Sc2ccccc21	MITF TRPM1 inh 69 (no result: Beta2AR agonist)
O=C(Nc1ccc(S(=O)(=O)N2CCOCC2)cc1)c1cc(-c2cc(Cl)ccc2O)n[nH]1	Peg3 prom inh 86.0
Cc1cc(-c2ccccc2)nc(N/N=C/c2ccc(O)cc2)n1	none
OCCN1CCN(c2ncnc3c2c(-c2ccccc2)cn3-c2ccc(F)cc2)CC1	none
O=C1C=C(C2CCCCC2)C(=O)c2ccccc21	CF NFkB inh 71.1
Cc1ccc(OCC(=O)NNc2c3ccccc3nc3ccccc23)cc1	Peg3 prom inh 83
COc1ccc(/C=C2\SC(=S)N(CCCC(=O)N3CCCCC3CCO)C2=O)cc1 (stereo unspecified)	HIF-2a inh 83
O=C(COC(=O)c1cnc(Cl)c(Cl)c1)c1ccc(F)cc1	none
O=C(CCl)Nc1ccc(N=Nc2ccccc2)cc1	Peg3 prom inh 107
N=C1/C(=C\c2ccc(-c3cccc(Cl)c3)o2)C(=O)N=C2SC=C(c3ccccc3)N12	Beta2AR agonist 57.5
C[C@H](CO)N1C[C@H](C)[C@@H](CN(C)Cc2ccccc2F)Oc2ncc(Br)cc2C1=O	none (no result: MITF TRPM1 inh, Beta2AR agonist)
COC(=O)C[C@H]1CC[C@@H](NC(=O)Nc2cccc(OC)c2)[C@@H](CO)O1	none (no result: MITF TRPM1 inh, KKLEB tox, Beta2AR agonist, Peg3 prom inh, CF NFkB inh)
CC(C)(C)OC(=O)N1CCCC1C(=O)NCCc1ccccc1 (stereo unspecified)	Beta2AR agonist 54.6
Cc1ccc(NC(=O)/C=C/c2ccc([N+](=O)[O-])s2)cc1	MITF TRPM1 inh 82
CCC(=O)Nc1ccc(N2CCCCC2)cc1	none
CC(C)(C)C(=O)Cn1ncc(N2CCCC2)c(Br)c1=O	none
CC(CCc1ccccc1)NC(=O)COC(=O)c1cc(NS(=O)(=O)c2ccc(Cl)c([N+](=O)[O-])c2)ccc1O (stereo unspecified)	Peg3 prom inh 57, HIF-2a inh 55
Cc1nn(C)c(C)c1NC(=O)CSc1nc(-c2ccccc2Cl)nc2c1cnn2-c1ccccc1	Peg3 prom inh 65
CC(C)C1C(=O)N(Cc2cn(CCC3OCCO3)nn2)CCS(=O)(=O)N1Cc1ccc(-c2ccc(Cl)c(Cl)c2)cc1 (stereo unspecified)	Peg3 prom inh 59.9 (no result: MITF TRPM1 inh, Beta2AR agonist)
COc1ccc2c(C)cc(SCC(=O)Nc3ccc(Cl)cn3)nc2c1	KKLEB tox -52.5, CF NFkB inh 51.6
O=C1c2ccccc2C(c2nnnn2-c2ccc3c(c2)OCCO3)N1CCc1c[nH]c2ccccc12 (stereo unspecified)	none (no result: MITF TRPM1 inh, KKLEB tox, Beta2AR agonist, Peg3 prom inh, CF NFkB inh)
Cc1[nH]c(C(=O)N/N=C/c2ccc(C(=O)O)cc2)c(C)c1C(=O)N/N=C/c1ccc(C(=O)O)cc1	none
O=C1CCc2cc(S(=O)(=O)NC3CCCCC3)ccc2N1	Peg3 prom inh 103
O=C(COC(=O)c1ccc([N+](=O)[O-])o1)Nc1cccc(S(=O)(=O)N2CCCCC2)c1	none
CCN(Cc1cc2ccccc2[nH]c1=O)S(=O)(=O)c1ccc(OC)cc1	none
CCOc1cc(/C=C2\C(=O)ON=C2c2ccccc2)ccc1OC	none
O=C(OCCC12CC3CC(CC(C3)C1)C2)c1ccc(NCc2cc(O)ccc2O)cc1	MITF TRPM1 inh 67, HIF-2a inh 77
O=C(Nc1nc(-c2ccccc2)cs1)c1ccc2c(c1)S(=O)(=O)c1ccccc1C2=O	KKLEB tox -56.6
COc1cc(C)c2sc3ccccc3c(=O)c2c1NCCN(C)C	Peg3 prom inh 100.4 (no result: MITF TRPM1 inh, Beta2AR agonist)
C/C(=N\Nc1ccc2nncn2n1)c1ccco1	none
O=C(Nc1ccc([N+](=O)[O-])cc1)OC1CCS(=O)(=O)C1 (stereo unspecified)	none (no result: MITF TRPM1 inh, KKLEB tox, Beta2AR agonist, Peg3 prom inh, CF NFkB inh)
CCOC(=O)c1c(C)c(C(=O)Nc2cc(OC)ccc2OC)c(C)n1CC	Peg3 prom inh 57
CC(Oc1nc2c(c(=O)n(C)c(=O)n2C)n1C)C1CCCCC1 (stereo unspecified)	none
O=C1OCC2=C1C(c1ccc(F)cc1)c1cc3c(cc1N2)OCO3 (stereo unspecified)	CF NFkB inh 59.0
Cc1ccc(/C=C/c2nc3ccccc3s2)s1	none
O=c1c(-c2ccccc2)cocc1-c1ccccc1	none (no result: MITF TRPM1 inh, Beta2AR agonist)
